The text below walks through data of paper PMC7862700, “An all-to-all approach to the identification of sequence-specific readers for epigenetic DNA modifications on cytosine”.

Common to all, as to experiment: DAPPL (digital affinity profiling via proximity ligation, sequencing); 10 mM Tris-HCl pH 7.5, 50 mM NaCl, 1 mM DTT, 4% glycerol, room temperature, 30 min; GST-TFs on glutathione beads, 16-mer random dsDNA library, 0.1% formaldehyde crosslink after washing; high values mean tight binding
Holding throughout (settings): protein: recombinant; tags: N-terminal GST; dsDNA, one strand shown

The target of one test is T1, ERF (Homo sapiens, UniProt P50548 1-548).
T1 sequence: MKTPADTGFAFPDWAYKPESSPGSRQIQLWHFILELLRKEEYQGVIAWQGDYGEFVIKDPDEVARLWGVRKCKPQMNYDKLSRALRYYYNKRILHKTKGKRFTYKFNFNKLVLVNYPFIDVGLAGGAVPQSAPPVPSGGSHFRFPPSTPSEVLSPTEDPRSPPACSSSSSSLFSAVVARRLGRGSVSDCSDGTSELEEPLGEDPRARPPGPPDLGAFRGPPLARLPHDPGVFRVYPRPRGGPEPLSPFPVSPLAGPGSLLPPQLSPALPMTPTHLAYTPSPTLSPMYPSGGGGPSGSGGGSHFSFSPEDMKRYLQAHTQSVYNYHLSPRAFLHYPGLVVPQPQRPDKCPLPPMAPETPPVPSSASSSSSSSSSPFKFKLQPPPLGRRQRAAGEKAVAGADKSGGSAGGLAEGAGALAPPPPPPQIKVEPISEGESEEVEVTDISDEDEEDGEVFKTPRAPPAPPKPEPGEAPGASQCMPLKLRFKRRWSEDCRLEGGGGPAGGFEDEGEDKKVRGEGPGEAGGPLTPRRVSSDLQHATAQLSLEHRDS
The gist of the method:
(§1)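 Pools of DNA-barcoded human transcription factors, expressed in yeast as GST fusions on glutathione beads and combined with a tag-only sample, were incubated with 200 nmole of a 16-mer random double-stranded DNA library. Incubation took 30 min at room temperature in Tris/NaCl/DTT/glycerol buffer and was followed by washing, 0.1% formaldehyde crosslinking, proximity ligation (BsaI/T4 ligase, 1 h, 37 °C), PCR amplification and sequencing on an Illumina NextSeq500. Binding signal is the ratio of a hexamer's read frequency for a factor to its frequency for the tag-only sample.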

Another test has as its target T2, ETV3L (Homo sapiens, UniProt Q6ZN32 1-361).
T2 sequence: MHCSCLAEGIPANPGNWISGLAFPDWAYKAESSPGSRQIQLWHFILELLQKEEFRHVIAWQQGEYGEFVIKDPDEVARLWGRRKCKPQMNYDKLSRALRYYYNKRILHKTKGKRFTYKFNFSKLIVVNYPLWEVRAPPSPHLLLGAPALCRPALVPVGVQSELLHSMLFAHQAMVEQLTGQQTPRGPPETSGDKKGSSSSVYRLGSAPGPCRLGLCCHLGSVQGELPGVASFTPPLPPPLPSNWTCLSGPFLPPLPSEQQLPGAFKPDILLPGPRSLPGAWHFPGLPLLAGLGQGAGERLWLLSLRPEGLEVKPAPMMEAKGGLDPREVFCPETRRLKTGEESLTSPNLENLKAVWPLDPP
The gist of the method: as §1

For a further test, the target named is T3, ETS2 (Homo sapiens, UniProt P15036 1-469).
T3 sequence: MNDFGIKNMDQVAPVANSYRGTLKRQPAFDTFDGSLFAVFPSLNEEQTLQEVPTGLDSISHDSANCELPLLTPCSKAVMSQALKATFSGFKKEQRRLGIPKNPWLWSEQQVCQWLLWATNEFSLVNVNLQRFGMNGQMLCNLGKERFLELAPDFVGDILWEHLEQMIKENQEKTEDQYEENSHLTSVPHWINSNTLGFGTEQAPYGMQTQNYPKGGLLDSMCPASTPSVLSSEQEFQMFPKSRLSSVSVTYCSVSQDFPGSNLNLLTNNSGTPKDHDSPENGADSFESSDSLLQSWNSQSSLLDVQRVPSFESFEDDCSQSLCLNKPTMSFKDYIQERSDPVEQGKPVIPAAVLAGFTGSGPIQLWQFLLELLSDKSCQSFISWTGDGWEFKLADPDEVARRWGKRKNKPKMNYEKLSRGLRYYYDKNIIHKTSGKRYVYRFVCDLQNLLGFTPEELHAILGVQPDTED
The method, boiled down:
as §1

A further test has as its target T4, SPDEF (Homo sapiens, UniProt O95238 1-335).
T4 sequence: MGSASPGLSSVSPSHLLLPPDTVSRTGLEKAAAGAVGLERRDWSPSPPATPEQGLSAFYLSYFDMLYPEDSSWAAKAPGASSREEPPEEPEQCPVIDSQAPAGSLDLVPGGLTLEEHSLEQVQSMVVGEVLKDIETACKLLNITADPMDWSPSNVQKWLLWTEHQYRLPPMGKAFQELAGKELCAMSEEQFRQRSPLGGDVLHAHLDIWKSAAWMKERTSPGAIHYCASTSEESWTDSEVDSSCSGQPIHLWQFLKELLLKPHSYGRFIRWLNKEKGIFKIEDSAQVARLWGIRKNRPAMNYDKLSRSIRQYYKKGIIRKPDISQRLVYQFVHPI
The gist of the method:
as §1

For the next test, the target named is T5, ETV3 (Homo sapiens, UniProt P41162-2 1-143).
T5 sequence: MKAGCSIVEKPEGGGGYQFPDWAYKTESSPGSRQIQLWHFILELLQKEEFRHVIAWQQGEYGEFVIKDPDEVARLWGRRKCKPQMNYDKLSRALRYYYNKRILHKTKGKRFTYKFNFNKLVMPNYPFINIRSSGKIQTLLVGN
The method, boiled down:
as §1

In another test the target is ETV6 (Homo sapiens, UniProt P41212 1-452). The method, boiled down:
as §1

In another test the target is T6, ELF5 (Homo sapiens, UniProt Q9UKW6-2 1-255).
T6 sequence: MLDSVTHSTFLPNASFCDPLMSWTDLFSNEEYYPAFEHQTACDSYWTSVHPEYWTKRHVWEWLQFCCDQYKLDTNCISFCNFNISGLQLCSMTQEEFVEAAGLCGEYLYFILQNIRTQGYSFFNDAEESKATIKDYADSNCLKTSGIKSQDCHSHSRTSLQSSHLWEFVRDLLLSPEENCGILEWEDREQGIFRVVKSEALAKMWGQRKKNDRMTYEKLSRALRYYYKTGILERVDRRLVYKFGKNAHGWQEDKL
The gist of the method: as §1

Another test deals with T7, ETV7 (Homo sapiens, UniProt Q9Y603 1-341).
T7 sequence: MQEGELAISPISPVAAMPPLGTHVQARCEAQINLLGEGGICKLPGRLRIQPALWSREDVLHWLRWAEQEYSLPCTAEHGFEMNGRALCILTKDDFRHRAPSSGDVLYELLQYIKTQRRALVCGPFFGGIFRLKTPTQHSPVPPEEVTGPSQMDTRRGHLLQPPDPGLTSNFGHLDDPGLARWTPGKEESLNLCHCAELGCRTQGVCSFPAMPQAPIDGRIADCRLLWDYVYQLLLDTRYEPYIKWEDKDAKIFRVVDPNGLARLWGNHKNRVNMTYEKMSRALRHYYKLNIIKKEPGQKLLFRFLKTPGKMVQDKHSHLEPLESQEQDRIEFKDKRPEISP
The method, boiled down: as §1

Chain of ETV6 (P41212 whole entry): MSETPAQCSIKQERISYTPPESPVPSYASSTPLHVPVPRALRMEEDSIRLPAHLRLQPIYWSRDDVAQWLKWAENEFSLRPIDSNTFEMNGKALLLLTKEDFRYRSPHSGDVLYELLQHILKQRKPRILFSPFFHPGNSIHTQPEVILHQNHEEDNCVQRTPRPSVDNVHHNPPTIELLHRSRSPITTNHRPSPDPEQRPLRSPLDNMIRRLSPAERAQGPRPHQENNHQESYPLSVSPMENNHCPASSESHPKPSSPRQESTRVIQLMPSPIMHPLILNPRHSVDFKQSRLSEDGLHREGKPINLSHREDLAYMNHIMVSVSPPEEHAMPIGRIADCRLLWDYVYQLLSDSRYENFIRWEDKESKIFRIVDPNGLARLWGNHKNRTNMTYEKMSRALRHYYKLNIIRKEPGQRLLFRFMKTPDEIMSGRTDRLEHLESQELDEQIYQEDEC

Regarding TAGTGC, the binding signal was 1.12 fold enrichment (6-mer frequency, TF over GST control) with ERF; 1.05 fold enrichment (6-mer frequency, TF over GST control) with ETV3L; 1.08 fold enrichment (6-mer frequency, TF over GST control) with ETS2; 1.06 fold enrichment (6-mer frequency, TF over GST control) with SPDEF; 1.05 fold enrichment (6-mer frequency, TF over GST control) with ETV3; 1.12 fold enrichment (6-mer frequency, TF over GST control) with ETV6.

With GATCCC, the binding signal was 1.3 fold enrichment (6-mer frequency, TF over GST control) with ERF; 1.2 fold enrichment (6-mer frequency, TF over GST control) in the test with ETV3L; 1.11 fold enrichment (6-mer frequency, TF over GST control) in the test with ETS2; 1.27 fold enrichment (6-mer frequency, TF over GST control) with SPDEF; 1.1 fold enrichment (6-mer frequency, TF over GST control) with ELF5; 1.11 fold enrichment (6-mer frequency, TF over GST control) with ETV3. The binding signal with ETV6 was 1.12 fold enrichment (6-mer frequency, TF over GST control).

Regarding CTGTGC, the binding signal is 1.12 fold enrichment (6-mer frequency, TF over GST control) in the test with ERF; 1.13 fold enrichment (6-mer frequency, TF over GST control) in the test with ETV3L; 1.18 fold enrichment (6-mer frequency, TF over GST control) with ETS2; 1.12 fold enrichment (6-mer frequency, TF over GST control) with SPDEF; 1 fold enrichment (6-mer frequency, TF over GST control) with ELF5; 1.19 fold enrichment (6-mer frequency, TF over GST control) in the test with ETV3. Also, the binding signal in the test with ETV6 was 1.22 fold enrichment (6-mer frequency, TF over GST control).

With ATCGTC, the binding signal with ERF is 1.13 fold enrichment (6-mer frequency, TF over GST control); in the test with ETV3L, 1.09 fold enrichment (6-mer frequency, TF over GST control); in the test with ETS2, 1.05 fold enrichment (6-mer frequency, TF over GST control); in the test with SPDEF it was 1.05 fold enrichment (6-mer frequency, TF over GST control); in the test with ELF5 it was 1.07 fold enrichment (6-mer frequency, TF over GST control); with ETV3, 1.06 fold enrichment (6-mer frequency, TF over GST control). In the test with ETV6, the binding signal is 1.06 fold enrichment (6-mer frequency, TF over GST control).

For TTGCGT, the binding signal is 1.21 fold enrichment (6-mer frequency, TF over GST control) in the test with ERF; 1.03 fold enrichment (6-mer frequency, TF over GST control) with ETV3L; 1.08 fold enrichment (6-mer frequency, TF over GST control) in the test with ETS2; 1.03 fold enrichment (6-mer frequency, TF over GST control) with SPDEF; 1.03 fold enrichment (6-mer frequency, TF over GST control) with ELF5; 1.03 fold enrichment (6-mer frequency, TF over GST control) in the test with ETV3. The binding signal with ETV6 was 1.13 fold enrichment (6-mer frequency, TF over GST control).

As for TCTACA, the binding signal with ERF is 1.31 fold enrichment (6-mer frequency, TF over GST control); with ETV3L it was 1.21 fold enrichment (6-mer frequency, TF over GST control); in the test with ETS2 it was 1.29 fold enrichment (6-mer frequency, TF over GST control); with SPDEF, 1.27 fold enrichment (6-mer frequency, TF over GST control); with ELF5, 1.19 fold enrichment (6-mer frequency, TF over GST control); with ETV3 it was 1.18 fold enrichment (6-mer frequency, TF over GST control). In addition, the binding signal in the test with ETV6 is 1.19 fold enrichment (6-mer frequency, TF over GST control).

Take ATCAAT: the binding signal with ERF was 1.15 fold enrichment (6-mer frequency, TF over GST control); in the test with ETV3L, 1.03 fold enrichment (6-mer frequency, TF over GST control); with ETS2 it was 1.05 fold enrichment (6-mer frequency, TF over GST control); with SPDEF, 1.03 fold enrichment (6-mer frequency, TF over GST control); with ETV7, 1.12 fold enrichment (6-mer frequency, TF over GST control); with ETV3 it was 1.14 fold enrichment (6-mer frequency, TF over GST control). Further, the binding signal with ETV6 is 1.07 fold enrichment (6-mer frequency, TF over GST control).
